Compound activity: PubChem, National Center for Advancing Translational Sciences (NCATS)
Rab9 prom act – activators of Rab9 promoter; Huh7 Rab9 promoter-luciferase reporter, luminescence, 24 h; Potency, µM (top dose mostly 9.22 µM), without a hit: top-dose activation, negative = inhibition, most hits filed as activators; hit rate 2.8% among 320,000; further: % of control where 0% means no effect; nearly all actives have a fitted effect of over 60% in size
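Cell-based reporter: Huh7 stable for Rab9 promoter-driven luciferase, plated in reduced-serum medium with 10% FBS at 1500 cells/well, compound-treated 24 h at 37 °C, luminescence read after 10 min reagent.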
p53 reactivator – restores transcriptional activity of mutant p53; H1299 p53-A138V BP100-luciferase reporter, luminescence, 24 h; Potency, µM (top dose mostly 92.2 µM), inactives show top-dose activity change, positive = activation, usual class: activators; hit rate 0.063% among 320,000; AID 504706; further: % of control where 0% means no effect; nearly all actives have a fitted effect of over 45% in size
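p53-null H1299 cells stably carrying temperature-sensitive p53-A138V and a BP100-luciferase reporter were pinned with compounds (4-point, 1:5 series) and held 24 hrs at 37 deg C. Luminescence was read 10 min after detection reagent.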
SMN2 splice enh – enhancers of SMN2 splice variant expression | AID 1458 | hit rate 2.8% among 210,000 | Potency, µM (top dose mostly 46.1 µM), without a hit: top-dose activity change, positive = activation, usual class: activators | HEK293 SMN2-luciferase splicing reporter, luminescence, 30-36 h; further: % of control where 0% means no effect; nearly all actives have a fitted effect of over 55% in size
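HEK293 cells carry an SMN2 minigene-luciferase reporter in which exon 7 inclusion puts luciferase in frame. Cells were seeded at 2000 cells/well, attached for 10-12 hours, then exposed to compounds for 30-36 hours at 37C before ONE-Glo luminescence.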
ELG1 genotox – genotoxicity induction in ELG1-luciferase HEK293T cells; hit rate 1.3% among 330,000; HEK293T ELG1-luciferase reporter, luminescence, 16 h; Potency, µM (series often up to 46 µM), inactives show top-dose activity change, positive = activation, usual class: activators; further: % of control where 0% means no effect; nearly all actives have a fitted effect of over 60% in size
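HEK293T cells expressing luciferase-tagged ELG1 were treated with compound or DMSO for 16 hr at 37°C. Luciferase activity was then read after 30 min with ONE-Glo at room temperature; rising signal flags genetic stress.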
FLuc counter – counter-screen for miR-21 project: firefly luciferase inhibitors or activators; P08659; Potency, µM (series often up to 57.5 µM), for inactives: at the top dose activity change, negative = inhibition, actives largely listed as inhibitors; purified FLuc, Km substrates, luminescence inhibition; hit rate 6.9% among 360,000; AID 588342;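 further: plate controls were vehicle for no effect and reference inhibitor for full effect; nearly all actives have a fitted effect of over 55% in size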
Target sequence (P08659 whole entry, looked up): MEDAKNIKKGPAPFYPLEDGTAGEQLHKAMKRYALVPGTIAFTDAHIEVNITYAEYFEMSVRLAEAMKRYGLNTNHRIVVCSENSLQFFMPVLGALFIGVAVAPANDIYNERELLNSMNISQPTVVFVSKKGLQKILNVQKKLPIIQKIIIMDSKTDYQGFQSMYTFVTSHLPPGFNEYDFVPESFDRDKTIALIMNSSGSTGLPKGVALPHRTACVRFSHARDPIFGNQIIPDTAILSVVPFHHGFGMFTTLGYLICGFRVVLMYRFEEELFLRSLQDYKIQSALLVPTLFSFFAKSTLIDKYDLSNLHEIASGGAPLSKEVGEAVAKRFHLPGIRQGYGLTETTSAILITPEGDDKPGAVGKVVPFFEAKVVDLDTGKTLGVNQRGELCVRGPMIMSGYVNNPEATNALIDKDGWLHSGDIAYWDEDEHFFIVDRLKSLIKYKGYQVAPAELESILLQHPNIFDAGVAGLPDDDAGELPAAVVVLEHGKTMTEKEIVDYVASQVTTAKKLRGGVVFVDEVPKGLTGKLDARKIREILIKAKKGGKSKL
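Biochemical qHTS of compounds, final roughly 60 µM downward over six points, against 10 nM purified firefly luciferase using Km concentrations of substrates (10 uM D-luciferin, 10 uM ATP) in Tris acetate pH 7.5 buffer; luminescence output.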
NPC1 prom act – activators of NPC1 promoter | hit rate 2.4% among 320,000 | AID 485313 | Potency, µM (doses to about 9.22 µM), for inactives: at the top dose activation, actives largely listed as activators | Huh7 NPC1 promoter luciferase reporter, 24 h; further: % of control where 0% means no effect; nearly all actives have a fitted effect of over 60% in size
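Compounds in DMSO were transferred onto Huh7 NPC1-luciferase reporter cells pre-incubated 2 h; after 24 h at 37 °C, Amplite reagent was dispensed and luminescence recorded 10 min later.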
Starred values were filed as active, the others as inactive; ? = inconclusive; / = no result given; [ ] = dose if it differs, or a comment. Hits are enriched below; roughly 7.3% of the tested compounds scored in any of these assays. The call rests on the fitted dose curve; in most records, active means well fitted curve in the direction sought with a large enough effect; inconclusive means small, poorly fitted or top-dose-only effect, or another doubt; inactive means no such curve, though single readings can be large; an effect the other way counts as inactive or inconclusive. Potency means the concentration at half of the fitted maximal effect.

SMILES | Rab9 prom act | p53 reactivator | SMN2 splice enh | ELG1 genotox | FLuc counter | NPC1 prom act
CCOc1cc(CNc2ccc(N3CCCC3)cc2)cc(Cl)c1OC | 19.5% | -13.3% | -3.4% | 10.0% | 26.9µM* | 12.6%
CC(=O)N1CCN(C(=O)c2cc3ccccc3o2)CC1 | -2.0% | 0.4% | / | 7.0% | 0.6% | -2.5%
O=C(COC(=O)c1cccc([N+](=O)[O-])c1)c1ccc2c(c1)OCO2 | 2.51µM* | ? | / | 20.6µM* | 2.69µM* | 3.55µM*
CC(C)(O)C(=O)O | / | / | -8.6% | / | / | /
COc1ccc(-c2oc(=O)c3cc(OC)c(OC)cc3c2/C=C/c2ccc(OC(C)=O)cc2)cc1 | / | 14.2% | / | 2.2% | / | /
CC(C)CN1CC[C@@]2(CCCN(C(=O)c3cnccn3)C2)C1 | / | / | 8.3% | / | / | /
Cc1ccc2oc(C(=O)Nc3nnc(CC(C)C)s3)c(C)c2c1 | 19.5% | 22.1% | / | ? | -8.4% | 10.3%
COCc1cc(C)nc(SCC(=O)Nc2nc(C)cs2)c1C#N | 0.708µM* | 17.2% | / | ? | 12µM* | 0.631µM*
Cc1cc(C)c(N=Cc2c(O)c3ccccc3oc2=O)c(C)c1 | 1.8% | 16.2% | / | ? | 3.79µM* | 16.8%
CC(CC(=O)NCc1ccc(Cl)cc1)CC1=NS(=O)(=O)c2ccccc2N1 (configuration not stated) | / | / | / | / | -9.9% | /
Cc1cc(NC(=O)COC(=O)COc2ccc3c4c(c(=O)oc3c2)CCC4)no1 | -1.5% | -0.1% | 26.4% | -0.6% | -13.7% | -4.7%
CCCc1ccc2oc(C(=O)NCCCN3CCOCC3)c(C)c2c1 | 1.3%[1.84 µM] | ? | / | ? | 13.5µM* | 13.7%
CCOc1ccc(NC(=O)c2cccc(NC3=NC4CS(=O)(=O)CC4S3)c2)cc1 (configuration not stated) | 2.3% | 7.0% | / | 6.0% | ? | 1.1%
C=Cc1ccccc1Cl | / | / | -1.2% | / | / | /
CCN1C(=O)c2cccc3c(NC(=O)c4ccc(OC)c(OC)c4)ccc1c23 | -4.3% | -9.9% | / | 14.6µM* | 3.9% | -2.7%
CCOc1ccc(NC(=O)Nc2cc(C)ccc2F)cc1 | 1.12µM* | ? | 15.8µM* | 5.62µM* | 2.39µM* | 3.16µM*
CC(/C=C1\SC(=S)N(CC(=O)O)C1=O)=C\c1ccccc1 | 20.9% | ? | / | 15.7% | 16.9µM* | ?
c1ccc(C2=NN(c3ccccc3)CC2)cc1 | 3.55µM* | ? | / | ? | 3.38µM* | 2.82µM*
Cc1c(-c2ccccn2)c(=O)[nH]n1-c1ccc(F)cc1 | 0.501µM* | -8.4% | 5.62µM* | ? | 3.01µM* | 3.55µM*
O=c1[nH]c(SCc2c(F)cccc2Cl)nc2c1CCC2 | / | / | / | / | -8.9% | /
Cc1ccccc1NC(=O)n1ncc2cc(Cl)ccc21 | 14.2% | 10.9% | / | 5.2% | 21.3µM* | 9.8%
O=C(CCOc1ccccc1)Nc1ccccc1 | 16.1% | ? | -7.6% | 10.3% | ? | 19.5%
O=C(Nc1ccc2nn(-c3ccccc3)nc2c1)c1cccs1 | 3.55µM* | 3.9% | ? | ? | -11.2%[2.3 µM] | ?
COc1ccc(-c2cccc(NC(=O)COc3ccc(Cl)cc3)c2)nn1 | -2.9% | -6.8% | / | -4.6% | 21.3µM* | 2.7%
O=C(N/N=C/c1c[nH]c2ccccc12)c1cc(Cl)ccc1O | 14.3% | 6.7% | / | 7.3% | 16.9µM* | 21.0%
SMILES | Rab9 prom act | p53 reactivator | SMN2 splice enh | ELG1 genotox | FLuc counter | NPC1 prom act
COc1ccc(NC(=O)C(=O)c2cn(CC(=O)N3CCCC3)c3ccccc23)cc1 | -20.7% | 13.4% | / | ? | 12µM* | -16.0%
O=c1c2ccccc2nc2c3ccccc3cnn12 | 2.24µM* | 6.8% | ? | ? | ? | ?
CCN(c1ccc(Cl)cc1)S(=O)(=O)c1nnc(NC(=O)C2CCCCC2)s1 | / | / | / | / | 6.4% | /
O=C(COc1ccccc1)Nc1cccc(-c2nc3ccccc3[nH]2)c1 | -1.3% | ? | ? | -1.6% | 16.9µM* | -0.6%
O=C1c2ccccc2C(=O)C1c1ccnc2ccccc12 | 0.631µM* | / | 0.398µM* | ? | 0.151µM* | 3.55µM*
Nc1ccc2oc(-c3ccc4nc[nH]c4c3)nc2c1 | ? | 8.8% | 12.6µM* | ? | 1.9µM* | ?
NC(=O)COc1ccc(NC(=O)OCc2ccccc2)cc1 | 16.7% | 3.9% | 20.8% | ? | 12µM* | 19.8%
CC(C)(C)N1C(=O)c2ccc(C(=O)O)cc2C1=O | -0.3% | -4.0% | -6.1% | -0.3% | 4.5% | 0.1%
O=C(Nc1ccc(N2CCCCC2)cc1)c1cncc(Br)c1 | ? | 6.1% | ? | 4.0% | 6.01µM* | 3.55µM*
O=C(N/N=C/c1cccnc1)c1cccc(N2CCCC2=O)c1 | 29.4% | 3.9% | / | 15.0% | ? | 7.7%
O=C(N/N=C/c1c[nH]c2ccccc12)c1ccc(Br)cc1 | ? | 9.4% | / | ? | 6.75µM* | 25.7%
O=C(CCCSc1ccccc1)Nc1ccc(Cl)c(S(=O)(=O)N2CCOCC2)c1 | -10.4% | 5.8% | / | -4.6% | 2.3% | -6.7%
CCCCNc1ncnc2c1cnn2-c1ccccc1 | ? | ? | 3.55µM* | ? | 5.36µM* | ?
CCOCCCNC(=O)NC(C)c1c(-n2cccc2)sc2c1CCN(CC)C2 (configuration not stated) | / | / | / | / | -4.5% | /
COC(=O)c1sc(NC(=S)NC(=O)c2ccccc2Cl)nc1C | ? | ? | 24.3% | ? | 6.75µM* | ?
C[C@@H]1CCCC(CC(=O)O)(CC(=O)O)C1 | / | / | -12.0%[9.22 µM] | / | / | /
CCCc1ccc2oc(C(=O)NCc3nnc(C)o3)c(C)c2c1 | 2.82µM* | ? | / | 9.2µM* | 9.53µM* | 2µM*
O=C1CN(c2ccccc2)C(=S)N1C(=O)c1ccc(Br)cc1 | 3.16µM* | -1.9% | / | 18.3µM* | 12µM* | 2.24µM*
COc1cccc(NC(=O)c2oc3ccccc3c2NC(C)=O)c1 | 3.55µM* | 25.2% | ? | ? | ? | ?
CC(=O)c1c(C)[nH]c(C(=O)OCC(=O)N(Cc2ccccc2)C(C)(C)C)c1C | -1.7% | -11.5% | / | -1.4% | 2.1% | -0.2%
Cc1noc(C)c1COC(=O)CCCc1nc2ccccc2s1 | 7.3% | 3.3% | 15.7% | 2.9% | -5.9% | 1.0%
C/C(=N\Nc1nc2ccccc2s1)c1cccs1 | 3.55µM* | ? | / | ? | 0.675µM* | ?
CC1=NC(=O)C(N=Nc2ccccc2C(=O)O)N1c1ccccc1 (configuration not stated) | 26.2% | 10.5% | 11.9% | -7.2% | 15.1µM* | 7.3%
CCOCCCNC(=O)c1cc(Nc2ccc(OC)cc2OC)nc2ccccc12 | -0.1% | -0.4% | / | -5.8% | ? | 1.3%
Cc1cnc(C(=O)OC(C)C(=O)NCc2ccccc2)cn1 (configuration not stated) | -3.5% | -0.7% | / | 0.2% | 1.7% | -4.0%
CCCc1cc2c(=O)c(-c3nc4ccccc4s3)c(COCC(=O)O)oc2cc1O | ? | ? | 51.0% | 5.8% | 9.53µM* | 1.6%
CCOC(=O)CC(Nc1nc(N2CCOCC2)nc(N2CCOCC2)n1)c1ccccc1Cl (configuration not stated) | -6.3% | -1.2% | -21.7% | -3.5% | 1.2% | -6.5%
